Assay [1] deals with Wnt5a (protein binding on small-molecule microarray). The experiment in a line: small molecules binding Wnt5a protein – biophysical, small-molecule microarray, 635/667 nm fluorescence, primary screen (AID 1142).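 Note: fluorescence read at 667 nm with signal to noise per printed feature.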 To be noted: 635 nm fluorescence, higher = more signal.
Assay [2] in a line: ATP-based viability of Huh7 replicon cells – cell-based, CellTiter-Glo luminescence, basal, 48 h, cytotoxicity control for HCV replication inhibitor project, primary screen (AID 1143).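 Note: Huh7 hepatoma cells carrying a hepatitis C replication reporter with no stimulus; test concentration not given here.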 To be noted: higher = more signal, called active from +8 up or from −8 down. On the technique in general: Replicon systems follow genome replication, usually without infectious particles.
A short description of assay [3]: Pseudomonas biofilm growth suppression – PAO1 strain, BacTiter-Glo luminescence, LB-PBS, primary screen (AID 1144). To be noted: P. aeruginosa PAO1 biofilm, 12 h, higher = more signal.
The nature of assay [4]: basal CRE-LacZ reporter activity in PC12 – cell-based, unstimulated, primary screen (AID 1145). To be noted: no forskolin, luminescence, 4.5 h, higher = more signal, called active from +8 up or from −8 down.
Assay [5] in a line: forskolin-driven CRE-LacZ activity in PC12 – cell-based, CRE-LacZ reporter, forskolin-stimulated, primary screen (AID 1146).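 Note: PC12 cells with 6xCRE LacZ reporter stimulated by forskolin 10 µM; beta-galactosidase reporter signal reflecting CREB driven transcription.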 To be noted: luminescence, 4.5 h, higher = more signal, called active from +8 up or from −8 down.
The target of assay [6] is Streptavidin (Streptomyces avidinii) (UniProt P22629). The experiment in a line: compounds binding control protein streptavidin – biophysical, small-molecule microarray, 635/667 nm fluorescence, artefact control for SMM compound annotation, primary screen (AID 1147).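 Note: signal reflects streptavidin binding to arrayed compounds as a control protein.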 To be noted: higher = more signal.
Chain of Streptavidin (Streptomyces avidinii) (P22629 whole entry, looked up): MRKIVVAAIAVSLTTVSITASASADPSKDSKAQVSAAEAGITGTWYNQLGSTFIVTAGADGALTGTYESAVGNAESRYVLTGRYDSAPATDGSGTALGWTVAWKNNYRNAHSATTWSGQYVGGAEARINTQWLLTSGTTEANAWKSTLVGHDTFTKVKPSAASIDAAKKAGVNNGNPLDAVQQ
The nature of assay [7]: probe aInhba binding on compound microarray – biochemical, small-molecule microarray, 635/667 nm fluorescence, primary screen (AID 1148).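 Note: score merges 667nm spot fluorescence with signal-to-noise for antibody binding to printed compounds.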 To be noted: higher = more signal.
Assay [8] concerns the target Torsin-1A (Homo sapiens) (UniProt O14656). The experiment in a line: TOR1A wild-type binding on microarray – cell lysate, small-molecule microarray, lysate, 635/667 nm, primary screen (AID 1149). To be noted: COS7 hTOR1A-WT lysate, 635 nm fluorescence, higher = more signal.
The target is the same in assay [9]. As to the kind of experiment: torsin A mutant lysate binding on microarrays – cell lysate, small-molecule microarray, COS7 lysate, 635/667 nm fluorescence, primary screen (AID 1150).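 Note: score pools 667 nm emission and signal to noise measuring lysate protein binding.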 To be noted: COS7 hTOR1A mutant lysate, 635 nm fluorescence, higher = more signal.
Assay [10] has as its system Sonic hedgehog protein (Shh). As to the kind of experiment: Sonic hedgehog microarray binding compounds – biochemical, small-molecule microarray, 635/667 nm fluorescence, primary screen (AID 1151).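 Note: Shh protein binding to compounds spotted on small-molecule microarray slides; score combines spot fluorescence intensity with signal-to-noise across triplicate slides.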 To be noted: 635 nm fluorescence, higher = more signal.
A short description of assay [11]: optical density shifts of acrAB sulA E. coli – strain DRC41, OD650, 48 h, E. coli filamentation inducer project, primary screen (AID 1152).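 Note: E. coli MC1000 strain DRC41 lacking acrAB efflux pump and sulA.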 To be noted: higher = more signal, called active from +8 up or from −8 down.
The nature of assay [12]: probe aLefty1 binding on compound microarray – biochemical, small-molecule microarray, 635/667 nm fluorescence, primary screen (AID 1153).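 Note: score merges spot fluorescence with signal-to-noise ratio from the scanned slide images.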 To be noted: higher = more signal.
Assay [13] in a line: plasmodial surface anion channel blockers, osmotic lysis – cell-based, P. falciparum Indochina, OD700, 1 h, primary screen (AID 1154). To be noted: P. falciparum Indochina infected RBC osmotic lysis, higher = more signal, called active from +8 up or from −8 down.
A short description of assay [14]: plasmodial surface anion channel blockers, osmotic lysis – cell-based, P. falciparum Indochina, OD700, 2 h, primary screen (AID 1155).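 Note: lysis reports solute entry through the parasite surface anion channel PSAC.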 To be noted: P. falciparum Indochina infected erythrocytes, higher = more signal, called active from +8 up or from −8 down.
Assay [15] can be described thus: changes in parasitized red cell lysis, either direction – P. falciparum Indochina, OD700, 3 h, PSAC antagonist project, primary screen (AID 1156). To be noted: P. falciparum-infected erythrocytes, osmotic lysis, higher = more signal, called active from +8 up or from −8 down.
Assay [16] can be described thus: plasmodial surface anion channel blockers, osmotic lysis – cell-based, P. falciparum Indochina, OD700, 18 h, primary screen (AID 1157). To be noted: P. falciparum Indochina infected erythrocytes, osmotic lysis OD700, 18 h; higher = more signal, called active from +8 up or from −8 down.
Assay [17] in a line: S6 kinase pathway phospho-S6 level changes – cell-based, A549, cytoblot, luminescence, serum-stimulated, primary screen (AID 1158).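 Note: serum-stimulated A549 lung adenocarcinoma cells; signal is phosphorylated S6 detected by cytoblot immunostaining with HRP secondary.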 To be noted: 5 h, higher = more signal.
For assay [18], the target named is NADPH oxidase 2 (Homo sapiens) (UniProt P04839). As to the kind of experiment: compounds shifting NOX2 Amplex Red fluorescence – cell-based, HEK293-NOX2, PMA-stimulated, NOX inhibitor project, primary screen (AID 1159). Note: test concentration not given here. To be noted: 45 min, higher = more signal, called active from +8 up or from −8 down.
Chain of NADPH oxidase 2 (Homo sapiens) (P04839 whole entry, looked up): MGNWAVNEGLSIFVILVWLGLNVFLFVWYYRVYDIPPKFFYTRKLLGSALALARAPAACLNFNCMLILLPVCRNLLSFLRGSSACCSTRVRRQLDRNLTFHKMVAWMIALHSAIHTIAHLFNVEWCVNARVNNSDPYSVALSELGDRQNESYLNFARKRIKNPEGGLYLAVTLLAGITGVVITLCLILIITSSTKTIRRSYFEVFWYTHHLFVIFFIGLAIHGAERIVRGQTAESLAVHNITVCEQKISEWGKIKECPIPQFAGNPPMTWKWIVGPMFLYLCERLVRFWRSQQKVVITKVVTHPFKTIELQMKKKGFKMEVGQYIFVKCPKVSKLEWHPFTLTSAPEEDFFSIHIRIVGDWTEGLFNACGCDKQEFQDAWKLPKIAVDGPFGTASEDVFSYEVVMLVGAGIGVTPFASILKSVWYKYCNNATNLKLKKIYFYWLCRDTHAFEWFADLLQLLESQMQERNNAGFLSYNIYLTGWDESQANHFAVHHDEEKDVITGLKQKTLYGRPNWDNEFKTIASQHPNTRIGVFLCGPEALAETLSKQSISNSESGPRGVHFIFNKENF
Assay [19] has as its target NADPH oxidase 4 (Homo sapiens) (UniProt Q9NPH5). The experiment in a line: compounds shifting NOX4 Amplex Red fluorescence – cell-based, HEK293-NOX4, tetracycline-induced, NOX inhibitor project, primary screen (AID 1160). To be noted: HEK293-NOX4, Amplex Red H2O2 fluorescence, 45 min; higher = more signal, called active from +8 up or from −8 down.
Assay [20] deals with NADPH oxidase 5 (Homo sapiens) (UniProt Q96PH1). As to the kind of experiment: compounds shifting NOX5 Amplex Red fluorescence – cell-based, HEK293-NOX5, NOX inhibitor project, primary screen (AID 1161). To be noted: HEK293-NOX5, ionomycin, 45 min, higher = more signal.
Chain of NADPH oxidase 5 (Homo sapiens) (Q96PH1 whole entry, looked up): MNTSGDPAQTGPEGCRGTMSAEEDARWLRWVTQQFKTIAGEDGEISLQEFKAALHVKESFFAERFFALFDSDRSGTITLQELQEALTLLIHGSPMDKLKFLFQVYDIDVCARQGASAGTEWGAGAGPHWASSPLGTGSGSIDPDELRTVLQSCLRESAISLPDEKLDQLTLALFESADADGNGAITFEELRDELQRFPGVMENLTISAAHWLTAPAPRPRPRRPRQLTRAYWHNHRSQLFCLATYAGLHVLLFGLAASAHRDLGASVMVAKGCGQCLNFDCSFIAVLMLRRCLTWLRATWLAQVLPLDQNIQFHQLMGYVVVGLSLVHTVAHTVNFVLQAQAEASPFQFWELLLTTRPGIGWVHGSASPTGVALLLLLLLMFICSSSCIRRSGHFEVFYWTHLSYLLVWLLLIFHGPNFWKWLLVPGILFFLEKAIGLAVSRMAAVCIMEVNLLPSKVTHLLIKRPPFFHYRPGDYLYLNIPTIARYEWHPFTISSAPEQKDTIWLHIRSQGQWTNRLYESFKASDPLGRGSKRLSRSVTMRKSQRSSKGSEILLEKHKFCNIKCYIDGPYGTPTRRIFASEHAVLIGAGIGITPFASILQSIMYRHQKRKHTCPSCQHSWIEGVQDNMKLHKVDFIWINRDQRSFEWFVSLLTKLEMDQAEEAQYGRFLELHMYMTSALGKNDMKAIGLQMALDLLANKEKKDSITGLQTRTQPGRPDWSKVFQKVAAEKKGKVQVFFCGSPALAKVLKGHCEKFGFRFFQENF

Calls of active or inactive are those of the source. Unless noted, the rule behind the calls is not given here.

Chain of NADPH oxidase 4 (Homo sapiens) (Q9NPH5 whole entry, looked up): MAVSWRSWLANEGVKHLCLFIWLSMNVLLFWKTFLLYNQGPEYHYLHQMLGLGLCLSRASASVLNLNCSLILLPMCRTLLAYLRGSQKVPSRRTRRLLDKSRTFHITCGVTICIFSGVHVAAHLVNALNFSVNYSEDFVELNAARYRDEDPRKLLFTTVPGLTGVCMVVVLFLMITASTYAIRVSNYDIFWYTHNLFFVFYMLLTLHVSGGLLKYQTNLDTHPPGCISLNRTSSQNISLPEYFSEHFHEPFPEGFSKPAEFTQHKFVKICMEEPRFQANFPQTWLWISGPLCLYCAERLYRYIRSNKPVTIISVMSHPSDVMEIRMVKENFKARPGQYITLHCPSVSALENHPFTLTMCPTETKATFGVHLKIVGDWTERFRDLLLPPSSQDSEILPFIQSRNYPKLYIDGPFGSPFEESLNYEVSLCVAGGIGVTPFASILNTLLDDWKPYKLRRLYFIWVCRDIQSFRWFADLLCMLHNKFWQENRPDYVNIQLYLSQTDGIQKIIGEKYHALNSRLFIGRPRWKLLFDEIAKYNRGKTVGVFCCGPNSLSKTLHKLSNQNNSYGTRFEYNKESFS
Chain of Torsin-1A (Homo sapiens) (O14656 whole entry, looked up): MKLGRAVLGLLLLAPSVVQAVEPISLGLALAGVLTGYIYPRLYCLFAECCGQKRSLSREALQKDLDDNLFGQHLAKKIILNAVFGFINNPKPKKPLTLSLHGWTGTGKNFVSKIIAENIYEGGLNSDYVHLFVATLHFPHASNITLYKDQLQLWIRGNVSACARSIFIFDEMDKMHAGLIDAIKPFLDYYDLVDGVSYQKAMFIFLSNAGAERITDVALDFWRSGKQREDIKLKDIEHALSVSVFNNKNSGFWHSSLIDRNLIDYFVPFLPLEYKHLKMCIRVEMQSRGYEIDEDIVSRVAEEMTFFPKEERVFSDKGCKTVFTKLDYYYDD

Turning to `CCN(CC)c1ccc(N2CC=CC34O[C@@H]5C=CCOC(=O)[C@@H]5[C@H]3C(=O)N(CCO)[C@@H]4C2=O)cc1` (stereo not given in full), the composite z-score in assay [1] was -0.403; in assay [6], -1.77; in assay [7], 0.476; in the assay with Torsin-1A (Homo sapiens) [8], -0.0491; with Torsin-1A (Homo sapiens) [9] it was -0.669; in assay [10], -0.198. Further, the composite z-score in [12] amounted to 0.0434. Besides, the z-score was -0.271 (inactive) in assay [2]; 1.72 (inactive) in assay [3]; -0.0656 (inactive) in assay [4]; -0.599 (inactive) in assay [5]; 1.51 (inactive) in [11]; 0.116 (inactive) in [13]. Also, the z-score is 0.0907 (inactive) in assay [14]; 0.714 (inactive) in assay [15]; -0.0665 (inactive) in assay [16]; -0.221 in assay [17]; -0.0361 (inactive) in assay [18]; 0.364 (inactive) in assay [19]. Also, the z-score in assay [20] was determined as 0.613.
Take `C=CC[C@@]12N=C(c3ccc(OCCCO)cc3)O[C@@H]1c1ccccc1N(Cc1ccccc1)C2=O`: the composite z-score in [1] worked out at 0.711; in assay [6], 0.25; in assay [7], 0.605; with Torsin-1A (Homo sapiens) [8], 1.19; with Torsin-1A (Homo sapiens) [9] it was 0.909; in assay [10] it was 2.06. The compound further returned a composite z-score in [12] of 1.47. Further, the z-score was -4.31 (inactive) in assay [2]; 0.519 (inactive) in assay [3]; 1.1 (inactive) in assay [4]; -1.66 (inactive) in assay [5]; 1.04 (inactive) in assay [11]; 31.3 (active) in assay [13]. The z-score in assay [14] is 28.1 (active); in assay [15], 3.1 (inactive); in assay [16], 2.31 (inactive); in [17], -0.0677; in assay [18] it was -0.812 (inactive); in [19], -0.091 (inactive). In addition, the z-score in assay [20] is -1.59.
`CCOC(=O)C[C@H]1[C@H](OC(=O)c2cc3ccccc3oc2=O)[C@@H](NC(=O)C2CCCCC2)c2cc(OCCCO)ccc2N1C(=O)Cc1ccc(OC)cc1`: the composite z-score was 0.418 in assay [1]; 0.214 in assay [6]; 0.243 in assay [7]; 0.144 with Torsin-1A (Homo sapiens) [8]; 0.384 in the assay with Torsin-1A (Homo sapiens) [9]; 1.15 in [10]. Also, the composite z-score in assay [12] is 0.266. Also, the z-score in [2] was -0.588 (inactive); in assay [3], -0.273 (inactive); in [4], 0.849 (inactive); in assay [5], -0.0784 (inactive); in assay [11], -0.926 (inactive); in [13] it was 2.92 (inactive). The z-score in assay [14] is 0.275 (inactive); in assay [15], 0.722 (inactive); in assay [16] it was 0.328 (inactive); in [17] it was 0.0301; in [18] it was 1.57 (inactive); in assay [19], 1.01 (inactive). For the same compound, the z-score in assay [20] worked out at 1.63.
As to `CCOC(=O)C[C@H]1[C@H](OC(=O)c2ccc(-c3ccccc3)cc2)[C@@H](NC(=O)CC(C)C)c2cc(OCCCO)ccc2N1C(=O)Cc1ccc(OC)cc1`, the composite z-score in [1] was 0.0564; in [6] it was 0.438; in [7] it was -0.0223; in the assay with Torsin-1A (Homo sapiens) [8], -0.111; with Torsin-1A (Homo sapiens) [9] it was 0.508; in assay [10] it was -0.307. Moreover, in assay [12], the composite z-score is -0.323. Further, the z-score in assay [2] is -0.155 (inactive); in assay [3], 0.606 (inactive); in assay [4], 0.0035 (inactive); in assay [5], -0.163 (inactive); in assay [11], -0.931 (inactive); in assay [13], 3.94 (inactive). Besides, the z-score in assay [14] is 0.786 (inactive); in [15] it was -0.348 (inactive); in assay [16], 0.261 (inactive); in assay [17], -0.0775; in assay [18], -0.521 (inactive); in assay [19], 1.12 (inactive). Further, in assay [20], the z-score amounted to 2.11.

(Values after PubChem BioAssay.)
